About 79,000 compounds went through this panel and 15% of them were active in at least one assay; those are over-represented in the sample as a whole. Unmarked numbers belong to inactive results. Calls of active or inactive are those of the source. Rule as the data show it: active = growth inhibition above about 70%; inactive = the rest.
Test: NCI Yeast Anticancer Drug Screen. Data for the rad50EPP+ strain (AID 151);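 also: 0% = growth of vehicle-treated control cultures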
Conditions: S. cerevisiae rad50 mutant strain, stronger effect = higher value
Experimental: Growth inhibition of yeast strains with defined genetic alterations is measured as a screen for potential anti-cancer activity. Selected strains with alterations in DNA damage repair or cell cycle control were exposed to compounds and growth inhibition was measured relative to vehicle treated controls. The strain used in this assay is rad50EPP+

| Compound | growth inhibition (at 1.2 µM) | growth inhibition (at 3.7 µM) | growth inhibition (at 11.0 µM) | growth inhibition (at 33.0 µM) | growth inhibition (at 100.0 µM) |
| --- | --- | --- | --- | --- | --- |
| CC(C)(C)N=C(NO)c1ccccc1 | 0% | 3% | 14% | 35% | 63% |
| CCOC(=O)c1cc([N+](=O)[O-])c(Sc2ncnc3nc[nH]c23)c([N+](=O)[O-])c1 | -8% | -8% | -5% | 6% | 22% |
| CN1C(=O)c2ccc3ccccc3c2C1=O | 8% | 12% | 42% | 58% | 52% |
| Cc1ccc(CC2(OCCN(C)C)CCC(C(C)(C)C)CC2)cc1 (stereo not given) | -4% | -9% | -3% | -2% | 97% (active) |
| CN1CCN(C(=O)/C=C/C(=O)c2ccccc2)CC1 | 4% | 13% | 31% | 50% | 66% |
| CCOC1Oc2ccccc2-c2nc(N)ncc21 (stereo not given) | 0% | -1% | -5% | -3% | -12% |
| CS(=O)(=O)SCc1ccc([N+](=O)[O-])cc1 | 8% | 57% | 97% (active) | 99% (active) | 97% (active) |
| CC(C)CCCC(C)C1CCC2C3CCC4=CC(=O)/C(=C\O)CC4(C)C3CCC12C (stereo not given) | 2% | -2% | -6% | -8% | -4% |

From PubChem BioAssay (NCI)
